# Bioassay records from PubChem.
# BCR signal inh = qHTS Assay to Find Inhibitors of Chronic Active B-Cell Receptor Signaling | ABC-DLBCL IkBa-CBG/CBR reporter, luminescence ratio, 4 h | Potency, µM (doses to about 46.1 µM), inactives show top-dose activity change, negative = inhibition, hits mostly inhibitors | hit rate 0.05% among 340,000 | AID 493014, 2011; active means well fitted inhibition curve with a large enough effect in the signal ratio, with a control signal flat, not every such curve was filed as active; inconclusive means small, poorly fitted or top-dose-only effect, or effect the other way, or a change in a side signal; the % refers to the signal ratio;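 further: potency means the concentration at half of the fitted maximal effect; plate controls were basal doxycycline-induced cells for no effect and cells given 10 µM MG132 for full effect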
#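 Compounds up to 46 uM were incubated four hours with TMD8 cells whose green CBG68 luciferase is fused to IkappaBalpha; red CBR luminescence normalised the signal, and concentration-effect curves were fitted to fusion, red and ratio data.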
# D1 PAM = Potentiators of Human D1 Dopamine Receptor: qHTS. HEK293 TREx D1 cells, calcium flux, dopamine EC20 potentiation. potentiation, % at 10 µM. hit rate 0.036% among 360,000; in the data active means potentiation above about 30%; further: 0% is about no effect
# Target sequence (P21728 whole entry, looked up): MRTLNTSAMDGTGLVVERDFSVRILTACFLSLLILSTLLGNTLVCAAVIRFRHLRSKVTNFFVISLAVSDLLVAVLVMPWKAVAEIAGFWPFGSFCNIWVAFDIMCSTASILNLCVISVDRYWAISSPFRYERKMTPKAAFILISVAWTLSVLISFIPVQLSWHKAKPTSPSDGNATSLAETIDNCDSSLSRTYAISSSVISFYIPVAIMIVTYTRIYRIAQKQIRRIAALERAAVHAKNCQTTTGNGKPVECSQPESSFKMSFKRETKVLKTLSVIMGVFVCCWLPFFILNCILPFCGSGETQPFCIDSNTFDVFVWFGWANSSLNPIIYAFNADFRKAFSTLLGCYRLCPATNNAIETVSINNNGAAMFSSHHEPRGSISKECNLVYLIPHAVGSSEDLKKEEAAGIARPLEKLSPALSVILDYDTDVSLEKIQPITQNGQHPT
# D1 antag = Antagonist of Human D 1 Dopamine Receptor: qHTS; hit rate 3.2% among 360,000; activity change, negative = inhibition, % at 10 µM; HEK293 TREx D1 cells, calcium flux, dopamine EC80; hits give low values; in the data active means activity change below about -30%; further: on the % scale 0 is the no-effect control and ±100 the full control effect
#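 HEK293 T-REx cells expressing inducible, force-coupled D1 receptor; no-wash Ca dye, 30–90 min RT. Cmpd → 180 s read at 1 Hz → EC80 DA → 180 s read.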
# D3 ag = qHTS of D3 Dopamine Receptor Agonist: qHTS | D(3) dopamine receptor (Homo sapiens), P35462 | D3R DiscoveRx beta-arrestin cells, luminescence, 90 min | max activation, % | hit rate 0.58% among 410,000 | AID 652048, 2013; in the data active means max activation above about 30%; further: 0% is about no effect
#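 Agonist-mode cell screen: cells plated at 1500/well and incubated overnight at 37 °C, then exposed to library compounds for 90 min at 37 °C. Detection reagent was added for 30–60 min at room temperature, and luminescence was read.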
# DRD3 antagonist = qHTS of D3 Dopamine Receptor Antagonist: qHTS | D(3) dopamine receptor (Homo sapiens), P35462 | D3R cells, DiscoveRx beta-arrestin luminescence, antagonist mode; hits give low values | max response, negative = inhibition, % | hit rate 2.5% among 360,000; in the data active means max response below about -50%; inconclusive means no clear call, values can overlap the other calls; further: on the % scale 0 is the no-effect control and ±100 the full control effect
#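 Cells expressing the human receptor were seeded at 1500 cells/well, incubated overnight at 37 degrees C in 5% CO2, then exposed to library compounds with dopamine controls for 90 minutes at 37 degrees C before luminescent detection.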
# D1 ag = Allosteric Agonists of the Human D1 Dopamine Receptor: qHTS | activation, % at 2 µM | hit rate 1% among 360,000 | HEK293 T-REx D1 cells, calcium flux, agonist mode | D(1A) dopamine receptor (Homo sapiens), P21728; in the data active means activation above about 30%; further: 0% is about no effect
#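 Agonism was scored from calcium flux recorded over 180 s (1 read/s) after pintool compound addition, following a 10-cycle baseline. Cells were inducible force-coupled HEK293 TREx D1, plated overnight at 30 C and loaded with no-wash calcium dye.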
# The depositor's hits bear a star; ? = inconclusive; nt = no result shown. In the library only some 6% were active in any assay of this set; here they are far more common.
SMILES,BCR signal inh,D1 PAM,D1 antag,D3 ag,DRD3 antagonist,D1 ag
COc1ccc(-c2cc(C(F)(F)F)c3c(n2)sc2c(O)cc(=O)[nH]c23)c(OC)c1,-9%,-2,-15,-4,11,42*
CCCNC(=O)c1ccccc1NC(=O)c1ccc(CSc2ccccc2)cc1,?,-8,-46*,-2,21,40*
Cc1c(OC(=O)CNC(=O)OC(C)(C)C)ccc2c3c(c(=O)oc12)CCC3,?,-10,-43*,-1,16,4
CCOc1ccc(CNC(=O)c2oc3c(c2C)-c2nn(Cc4cccc(Cl)c4)cc2CC3)cc1,nt,3,-11,3,nt,-1
COc1ccc(C(=O)NCCN2CCC(n3c(=O)[nH]c4ccccc43)CC2)cc1F,nt,nt,nt,-11,-91*,nt
Cc1ccc(-c2nnc(SCC#N)n2N)cc1,?,10,-33*,4,-14,0
COc1cc(Nc2nnc(C)s2)c(Cl)cc1Cl,-9%,-3,-12,0,7,4
NC(=O)N/N=C/c1ccccc1OC(=O)c1cc2ccccc2oc1=O,-13%,0,11,-6,-57*,1
CCOc1cc(CNCCSc2nnnn2-c2ccccc2)cc(Cl)c1OC,nt,1,-2,-17,nt,40*
CCN1CCN(C(=S)Nc2cccc(Cl)c2)CC1,1%,-6,nt,-2,-6,0
CCOc1ccc(-c2nonc2NC(=O)COc2ccccc2)cc1,5%,-5,5,-1,nt,7
Cc1ccc(SC[C@H](Cc2ccccc2)N2CCN(CCc3ccccc3)CCC2=O)cc1,0%,-3,-1,-60,-58*,19
O=C(O)c1c(Cl)c(Cl)c(Cl)c(Cl)c1-c1c2cc(I)c(=O)c(I)c-2oc2c(I)c(O)c(I)cc12,nt,nt,nt,-26,nt,nt
CN(C)c1ccc(-c2ccnc3c2CC(C)(C(=O)NCc2cccc(Cl)c2)O3)cc1 (centres undefined),nt,nt,nt,-7,-22,nt
Cc1cc(C)cc(C(=O)N2CC(=O)Nc3ccc(Br)cc3C2c2ccccc2)c1 (centres undefined),9%,-1,20,3,nt,0
Cc1ccc(/C=N/NC(=S)N2CCOCC2)cc1,?,-4,-14,29,5,3
CCOC(=O)c1c(NC(=S)NNS(=O)(=O)c2ccc(Br)cc2)sc2c1CCCCC2,-4%,-7,-33*,2,12,11
Cn1c(=S)c2[nH]c(SCCN3CCCC3)nc2n(C)c1=O,11µM*,-3,-4,-1,-18,3
CC1(Oc2ccc(Cl)cc2)CCN(Cc2ccc(OC(F)(F)F)cc2)C1 (centres undefined),nt,nt,nt,-6,5,nt
COC(=O)/C=C1\OC(c2ccccc2)c2ccccc21 (centres undefined),nt,nt,nt,3,-2,nt
COc1ccc(-c2nc3ccccc3c(=O)n2O)cc1,-7%,-6,-3,-10,?,3
COc1ccc(NC(=O)c2ccc3[nH]c(C)c(C)c3c2)c(OC)c1,-10%,-6,-10,-17,-53*,5
CS(=O)(=O)c1ccc(C(=O)OCc2nnc(-c3ccccc3)o2)cc1[N+](=O)[O-],?,-12,-24,-15,-60*,0
O=C(CSc1ncc2c(n1)-c1cc(Cl)ccc1N(Cc1ccccc1)S2(=O)=O)NCc1ccccc1,nt,1,-3,-10,nt,2
CC(C)(C)c1ccc(OC(=O)c2cccnc2)cc1,-4%,-6,4,-6,6,42*
SMILES,BCR signal inh,D1 PAM,D1 antag,D3 ag,DRD3 antagonist,D1 ag
Cc1ccnc2c1ccc1cccnc12,?,-3,-1,-29,-95*,1
CCOc1ccc(-c2nn3c(-c4ccc(F)cc4)nnc3s2)cc1,nt,nt,nt,-2,-64*,nt
CCOC(=O)Cn1nc(-c2ccccc2)c2cnc3ccc(OCC)cc3c21,nt,-3,-15,6,nt,13
CCn1c(=O)cc(SCC(=O)NCc2cccnc2)c2ccccc21,?,-7,-40*,12,-17,3
Cc1ccc(Cl)cc1NC(=O)CSC1=Nc2ccccc2C2=NC(Cc3ccccc3)C(=O)N12 (centres undefined),nt,1,3,-11,nt,5
COc1ccc(CCNc2ncnc3sccc23)cc1OC,5%,-3,-39*,9,15,25
CCc1cccc(NC(=O)CSc2nc3ccsc3c(=O)n2CC)c1,nt,-1,-5,11,nt,14
C/C(=N\NC(=O)c1nnn(-c2nonc2N)c1-c1cccs1)c1ccc(C)cc1,?,4,23,0,-6,87*
O=C(c1ccccc1F)N1CCCC(N2CCN(Cc3ccc4c(c3)OCO4)CC2)C1 (centres undefined),nt,nt,nt,1,?,nt
COc1ccc(-c2cc(C(F)(F)F)c(C#N)c(SCC(=O)Nc3ccccc3C#N)n2)cc1,2%,1,4,-1,25,60*
Cc1c(Br)cc(F)c([S+](=O)([O-])N2CCN([S+](=O)([O-])c3ccc4c(c3)OCCO4)CC2)c1F,nt,3,-29,nt,nt,1
CCOC(=O)c1sc2nc(CSc3ccccc3)nc(NCCN(C)C)c2c1C,?,-10,-20,-15,-21,50*
COc1ccc(N2CCN(C(=O)CCc3c(C)nn(-c4ccc(N5CCCC5)nn4)c3C)CC2)cc1,nt,-3,-2,10,nt,-1
CCc1ccc(-c2cc(C)no2)cc1S(=O)(=O)NCCCN1CCN(c2ccccc2)CC1,?,-6,-67*,0,-77*,17
COc1ccc(CCN(C)CCc2ccc(OC)c(OC)c2)cc1OC,nt,nt,nt,-65,-21,nt
COc1cc(C(=O)NC2CC3CCCC(C2)N3Cc2ccccc2)cc(OC)c1OC (centres undefined),1%,-5,0,-19,-95*,4
NC(c1ccccc1)c1csc(Nc2ccc(C(F)(F)F)cn2)n1 (centres undefined),nt,nt,nt,2,13,nt
COc1cc(/C=N/NC(=O)C[n+]2ccccc2)cc(OC)c1OC(C)=O,?,-11,-79*,6,8,1
O=C(NCc1ccco1)C1CCN(C(=O)c2cc3sccc3n2Cc2ccc(F)cc2)CC1,?,-4,-32*,12,3,12
